# From PubChem BioAssay AID2061317 (National Center for Advancing Translational Sciences (NCATS), 2025)
# Results filed as inconclusive are left out. The source made the active and inactive calls. Calls come from the whole dose curve; as a rule, active = well fitted inhibition curve with a large enough effect; inconclusive = small, poorly fitted or top-dose-only effect; inactive = flat fitted curve, though single readings scatter.
# Experiment: Identification of antibody-drug conjugate (ADC) payloads which are substrates of ATP-binding cassette drug efflux transporters: ABCB1-HEK293-MDR-19 cell line with tariquidar
# Details: HEK293 ABCB1 (MDR-19) + tariquidar, CellTiter-Glo viability, 48 h
# Source text: Antibody-drug conjugates (ADCs) feature an antibody recognizing a specific protein joined to a potent toxic payload. Numerous antibody-drug conjugates have received FDA approval; however, clinical resistance arises. Resistance mechanisms include decreased expression or mutation of the antibody target, impaired payload release, or increased expression of ATP-binding cassette (ABC) efflux transporters associated with multidrug resistance. We therefore sought to characterize the interaction of ABC multidrug transporters with ADC payloads. We performed a high-throughput screen with 27 common ADC payloads using cells lines expressing ABC transporters P-glycoprotein (P-gp, encoded by ABCB1) or ABCG2 (encoded by ABCG2). Confirmatory assays were also performed using cells transfected to express P-gp, ABCG2, or MRP1 (encoded by ABCC1). Several commonly used ADC payloads were substrates of P-gp, including calicheamicin gamma1, monomethyl auristatin E, DM1, and DM4. All the pyrrolobenzodiazepines tested - SJG136, SGD-1882, SG2057, and SG3199 - were substrates of P-gp, ABCG2, and MRP1. […] These findings highlight the risk of transporter-mediated resistance with certain ADC payloads and underscore the importance of selecting payloads that evade ABC transporter recognition in future ADC development.
# HEK-293 cells were transfected with empty vector (pcDNA) or vector containing the human ABCB1 (MDR-19), ABCG2 (R-5), or ABCC1 gene (MRP1) and were maintained in EMEM with 2 mg/mL G418 added to maintain transporter expression. The HeLa derivative KB-3-1 and the P-gp overexpressing KB-8-5-11 subline were maintained in DMEM; KB-8-5-11 additionally received 100 ng/mL colchicine. H460 parental cells were obtained from the Division of Cancer Treatment and Diagnosis Tumor Repository, National Cancer Institute at Frederick, MD and were cultured in RPMI. The ABCG2 expressing subline H460 MX20 was generated by selecting H460 cells in 20 nM mitoxantrone. Media in all cases was supplemented with 10% FBS and 1% penicillin-streptomycin. We explored 27 common ADC payloads, in two orthogonal, paired cell line sets-a drug selected and transfected set for each transporter--to identify substrates of the ABC transporters P-gp and ABCG2. Compounds were sourced from Levena Biopharma (San Diego, CA), Selleck Chem (Houston, TX), ChemieTek (Indianapolis, IN), or Microsource Discovery Systems (Gaylordsville, CT). Screening was performed as previously described. Briefly, cells were plated at a density of 500 cells/well in 1536 well plates with compounds added using a 1536-head pin tool (Kalypsys, San Diego CA). Cells were incubated with cytotoxic drugs and processed with CellTiter Glo reagent (Promega, Madison, WI) to determine viability after 48 hours. P-gp substrates were identified by comparing compound activity between paired sets of low-expressing (sensitive) and over-expressing (resistant) cell lines.
row,Structure (SMILES),Potency
1,CC[C@@]1(O)C(=O)OCc2c1cc1n(c2=O)Cc2cc3ccccc3nc2-1,13.3 nM (active)
2,COc1cc2cc(C(=O)N3C[C@@H](CCl)c4c3cc(O)c3ccccc43)[nH]c2c(OC)c1OC,1.7 nM (active)
3,CC[C@H](C)[C@H](NC(=O)[C@H]1CCCCN1C)C(=O)N(C)[C@H](C[C@@H](OC(C)=O)c1nc(C(=O)N[C@@H](Cc2ccccc2)C[C@H](C)C(=O)O)cs1)C(C)C,3.3 nM (active)
4,COc1cccc2c1C(=O)c1c(O)c3c(c(O)c1C2=O)C[C@@](O)(C(=O)CO)CC3OC1CC(N2CCOC(OC)C2)C(O)C(C)O1 (some centres not stated),1.3 nM (active)
5,COc1cc2cc(c1Cl)N(C)C(=O)C[C@H](OC(=O)C(C)C)[C@]1(C)O[C@H]1[C@H](C)[C@@H]1C[C@@](O)(NC(=O)O1)[C@H](OC)C=CC=C(C)C2,0.3 nM (active)
6,COc1cc2cc(c1Cl)N(C)C(=O)C[C@H](OC(=O)[C@H](C)N(C)C(=O)CCC(C)(C)S)[C@]1(C)OC1[C@H](C)C1C[C@@](O)(NC(=O)O1)[C@H](OC)/C=C/C=C(\C)C2 (some centres not stated),1.2 nM (active)
7,CC[C@H](C)[C@@H]([C@@H](CC(=O)N1CCC[C@H]1[C@H](OC)[C@@H](C)C(=O)N[C@H](C)[C@@H](O)c1ccccc1)OC)N(C)C(=O)[C@@H](NC(=O)[C@H](C(C)C)N(C)C)C(C)C,1.3 nM (active)
